# Measurements published in PubChem BioAssay (NCI).
# About 83,000 compounds went through this panel and 20% of them were active in at least one assay; those are over-represented in the sample as a whole.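 Assay: single dose, 48 h. Readout: percent growth (0 = no net growth; negative = cell death). Active: <10.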 Unmarked numbers belong to inactive results. Active and inactive are the calls of the source.
# Test system: OVCAR-3 ovarian
# Assay: NCI-60 one-dose screen, 48 h (100 = growth as untreated, 0 = no growth, -100 = all killed)
# Conditions: 10 µM unless noted
# Description: Growth inhibition of the OVCAR-3 human tumor cell line is measured as a screen for anti-cancer activity. Cells are grown in 96 well plates and exposed to the test compound for 48 hours. Compounds are tested at a single concentration, which is 10^-5 M for most compounds. The reported endpoint is percent growth (GI% or GIPRCNT), where numbers from 0 - 100% represent growth inhibition, and numbers from -100% - 0 represent cell death. For example, a value of 40 represents 60% growth inhibition. A value of 0 means no net growth occurred over the course of the experiment. A value of -40 indicates 40% of cells at the beginning of the experiment died by the end of the experiment. A value of -100 means all cells are dead at the end of the experiment.
# NCI-60 Human Tumor Cell Lines Screen was performed using the standard one-dose NCI protocol, which is described in more detail at https://dtp.cancer.gov/discovery_development/nci-60/default.htm.
# Compounds with GIPRCNT values below 10 were considered active. Activity score was based on GIPRCNT using the following formula: […]
# Score is 0 for GIPRCNT values of 100 or above, 50 for GIPRCNT values of 0, and 100 for GIPRCNT values of -100.
row,Structure (SMILES),growth
1,CC(C)(C)OC(=O)N1C/C(=C\c2ccccc2)C(=O)/C(=C/c2ccccc2)C1,103%
2,COc1cccc(CNC(=O)c2cccc(C3CC(=O)c4c(cc(OC)c(OC)c4OC)O3)c2)c1 (stereo not given),12.6%
3,COc1ccc(-c2nc(SCC(C)C)nc(Nc3ccc(C)cc3)c2C#N)cc1,33.8%
4,CCCNC(=O)Oc1ccc(/C(=C(/C)Cc2ccc(OC)cc2)c2ccc(OCCN3CCCCC3)cc2)cc1,88.6%
5,CC(=O)Nc1nc(C)c(C(=O)NNC(=O)Nc2ccccc2)s1,100%
6,O=C(CCl)c1ccc2c(c1)CCCC2,114%
7,N#Cc1ccc(NC2c3ccccc3CC2O)cc1 (stereo not given),129%
8,CC1=C(C)C[C@]2(C(=O)O[C@H]3CCCC[C@@H]32)[S@](=O)C1,107%
9,O=C1C(=O)c2ccccc2C(O)=C1CCCc1ccc(C2CCCC2)cc1,39.3%
10,COC(=O)CC(=O)C(=O)OC,106%
11,CNCCCNCCCCNCCCN1C(=O)c2ccc3c4c(ccc(c24)C1=O)C(=O)N(CCCNCc1ccccc1OC)C3=O,6.09% (active)
12,Cc1ccc(S(=O)(=O)Nc2cccc(Cn3c(=O)[nH]c4ccc(Oc5ncccn5)cc4c3=O)c2)cc1,38.9%
13,COc1ccc(/C=C(/C(=O)N2CCCCC2)c2cc(OC)c(OC)c(OC)c2)cc1,-19.2% (active)
14,CCOc1nc(-c2ccccc2)cc2c(O)c(C(=O)N/N=C/c3ccccc3O)[nH]c(=O)c12,76.7%
15,O=C(O)c1ccc(-c2nn(-c3ccc(C(=O)O)cc3)cc2CNc2ccc(Br)cc2)cc1,104%
16,COc1ccc(C2CC(=O)c3c(O)cc(OC4OC(COC5OC(C)C(O)C(O)C5O)C(O)C(O)C4O)cc3O2)cc1O (stereo not given),131%
17,CC(=O)OCC(=O)[C@@]1(O)[C@H](C)C[C@H]2[C@@H]3C=C(C)C4=Cc5c(cnn5-c5ccc(F)cc5)C[C@]4(C)[C@H]3[C@@H](O)C[C@@]21C,-20% (active)
18,COc1cccc(-c2cc(-c3cc4ccccc4oc3=O)nc(N)n2)c1,95%
19,CCCCCCCCCc1cc[n+](CC(=O)c2ccc([N+](=O)[O-])cc2)cc1,3.13% (active)
20,CCOC(=O)c1cc(C(=O)c2ccc(Br)cc2)n2cc(C)cc(C)c12,104%

row,Structure (SMILES),growth
1,COC1NC(Cl)=C(C#N)C(C#N)(C#N)C1(C)C (stereo not given),123%
2,Cc1nc(N)sc1C(=O)NCCO,102%
3,O=C(CCC(=O)N(CCO)CCO)N(CCO)CCO,97.5%
4,O=C(O)CS(=O)c1ccc(Cl)cc1 (stereo not given),115%
5,CCCCCCCCCCCCc1ccc([N+](CC)(CC)CC)cc1,23.2%
6,O=c1oc2ccc3ccccc3c2cc1-c1ccnc2[nH]c(=S)[nH]c(=O)c12,107%
7,C/C(=N\Nc1ccc(Cl)cn1)c1ccccn1,20.5%
8,Cc1cc2cn3c4ccc(O)cc4[nH]c(=O)c3c2cc1C,-34.9% (active)
9,CC(=O)OC1/C=C\CC/C=C\C1 (stereo not given),115%
10,COc1cc(-c2nn(-c3ccc(NC(=O)Nc4cc(C(F)(F)F)cc(C(F)(F)F)c4)cc3)cc2-c2ccncc2)ccc1Cl,-20.9% (active)
11,Cc1ccc(CC(=O)O)c(C)c1,103%
12,COc1cc(NC(C)CCCN)c2nc(C)ccc2c1OC (stereo not given),64.1%
13,COc1ccc2c(N)ncc(C#Cc3cc(C(=O)Nc4ccc(CN5CCN(C)CC5)c(C(F)(F)F)c4)cnc3C)c2c1,11.7%
14,COc1ccc(CN2C(=O)/C(=C\C(=O)c3ccc(OCCN4CCCC4)cc3)c3ccccc32)cc1,49.6%
15,CC(=O)Nc1nc(C)c(C(=O)NNS(=O)(=O)c2ccccc2)s1,136%
16,CC1(C)NCCC[C@]2(C)[C@H]3CC=C4[C@@H]5C[C@](C)(COC(=O)c6ccccc6C(=O)O)CC[C@]5(C)CC[C@@]4(C)[C@]3(C)CC[C@@H]12,60%
17,COc1ccc(Cn2cc3c(c2-c2ccccc2)CCc2cnoc2-3)cc1OC,13.8%
18,N=c1c2c(=O)n3c(nc2nc2sc4ccc(Cl)cc4n12)-c1ccccc1Sc1ccccc1-3,20.9%
19,Cc1ccnc2c(NC(C)CCCN)cc(O)c(O)c12 (stereo not given),59.8%
20,CC(=O)c1cc(Nc2cc(C)nc(N)n2)cc(C(C)=O)c1,112%
